Source: PubChem BioAssay
In the library only some 19% were active in any assay of this set; here they are far more common.
uPA surface inh: inhibitors of cell surface uPA generation; cell surface uPA generation assay, qHTS; Potency, µM (highest dose often 38.3 µM), for inactives: top-dose activity change, negative = inhibition, usual class: inhibitors; 0.31% of 330,000 active; AID 540303; active means well fitted inhibition curve with a large enough effect; inconclusive means small, poorly fitted or top-dose-only effect; inactive means no such curve, though single readings can be large or run the other way; tested in mouse RAW 264.7 cells; further: potency means the concentration at half of the fitted maximal effect; nearly all actives have a fitted effect of over 55% in size
TDP1 cell CPT: growth inhibition of DT40 Tdp1-/-;hTDP1 cells with camptothecin (screen for TDP1 inhibitors). AID 686979. Potency, µM (series often up to 46.2 µM), without a hit: top-dose activity change, negative = growth inhibition, usual class: inhibitors. chicken DT40 Tdp1-/-;hTDP1 cells + 20 nM CPT, ATP luminescence, 48 h. 12% of 420,000 active; further: potency means the concentration at half of the fitted maximal effect; nearly all actives have a fitted effect of over 55% in size
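Chicken DT40 Tdp1-/- cells complemented with human TDP1, 400 cells/well, exposed to compounds plus 20 nM camptothecin for at least 48 h at 37 C; viability read as ATP content by CellTiter-Glo luminescence.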
HT1080-NT tox: kills 2HG-producing HT-1080-NT fibrosarcoma cells | HT-1080-NT fibrosarcoma viability, CellTiter-Glo ATP luminescence, 48 h | 1.6% of 360,000 active | Potency, µM (highest dose often 46.1 µM), for the others: at the highest dose activity, negative = less viability, most hits filed as cytotoxic;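 further: NT is the 2HG producing partner of a matched IDH1 knockdown line; potency means the concentration at half of the fitted maximal effect; 0% = DMSO-treated cells and -100% = media-only wells without cells; nearly all actives have a fitted effect of over 55% in size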
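Luminescent CellTiter-Glo readout after 48 hours of compound exposure at 37 degrees C defined viability of HT-1080-NT cells. Activity was normalized to DMSO wells and cell-free media wells; concentration-response curves were fitted and assigned curve classes.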
HT1080 IDH1KD tx: kills HT-1080 cells with IDH1 knockdown | Potency, µM (doses to about 46.1 µM), inactives show at the highest dose activity, negative = toxicity, usual class: cytotoxic | AID 686971 | 2% of 360,000 active | HT-1080 IDH1 knockdown viability, ATP luminescence, 48 h;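 further: potency means the concentration at half of the fitted maximal effect; 0% = DMSO wells and -100% = cell-free medium wells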
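Cytotoxicity counter-line: IDH1KD HT-1080, 48 h, CellTiter-Glo. Curves classed by r2, magnitude and activity.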
IL-1B inflam inh: blocks inflammasome-driven IL-1 beta release; THP-1 LPS/ATP IL-1B secretion, AlphaLISA, 16 h; active compounds read low; activity change, % at 57.5 µM; 4.7% of 360,000 active; in the data active means activity change below about -50%; inconclusive means mostly about -30% to -49%
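Secreted IL-1B measured by AlphaLISA bead assay after 16 h compound exposure of THP-1 cells; compounds (final up to 57.5 uM) added 1 h before LPS (250 ng/mL) and ATP (1.25 mM) stimulation; lower signal means less secretion.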
TDP1 cell noCPT: qHTS for Inhibitors of human tyrosyl-DNA phosphodiesterase 1 (TDP1): qHTS in cells in absence of CPT | DT40 Tdp1-/- hTDP1 cells, no CPT, ATP luminescence, 48 h | Potency, µM (series often up to 46.2 µM), for inactives: top-dose activity change, negative = growth inhibition, hits mostly inhibitors | 15% of 420,000 active; further: potency means the concentration at half of the fitted maximal effect; nearly all actives have a fitted effect of over 55% in size
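Seeded 400 DT40-hTDP1 cells/well (vehicle DMSO, no 20 nM CPT); pinned compounds; ≥48 hr at 37 °C; CellTiter-Glo luminescence as viability measure.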
Starred values were filed as active, the others as inactive; ? = inconclusive; nt = no result given; [ ] = dose if it differs, or a comment. Unless noted, the call rests on the fitted dose curve; in most records, active means well fitted curve in the direction sought with a large enough effect; inconclusive means small, poorly fitted or top-dose-only effect, or another doubt; inactive means no such curve, though single readings can be large; an effect the other way counts as inactive or inconclusive. Unless noted, on the % scale 0 is the no-effect control and ±100 the full control effect.

SMILES	uPA surface inh	TDP1 cell CPT	HT1080-NT tox	HT1080 IDH1KD tx	IL-1B inflam inh	TDP1 cell noCPT
Cc1ccc(OCCn2cc(/C=N/NC(=O)c3ccncc3)c3ccccc32)cc1	-17%	?	-29%	?	?	23µM*
Cc1ccc(C(=O)N(CC(=O)NC2CCCC2)c2ccccc2F)s1	nt	-21%	11%	3%	-6	?
Cc1cccc(C)c1OCC(=O)Nc1ccc(N2CCOCC2)cc1	8%	-4%	6%	-2%	-9	-20%
Cc1ccc(CNC(=O)[C@H](C)[C@H]2C[C@]2(C)[C@H](NC(=O)OCc2ccccc2)c2ccccc2)o1	-12%	?	0%	-11%	-4	16µM*
O=C(NC1CCCCC1)C(CCc1ccccc1)n1c(=O)c(-c2ccccc2)nc2ccccc21 (configuration not stated)	nt	?	4%	1%	-5	-29%
CCCn1c(NC(=O)c2ccc(Cl)c(S(=O)(=O)N3CCCC3)c2)nc2ccccc21	-10%	23µM*	?	?	-13	16µM*
COc1ccccc1CNC(=O)C(Cc1c[nH]c2ccccc12)NC(=O)OCc1ccccc1 (configuration not stated)	-7%	?	-16%	-13%	-26	18µM*
CSCc1ccc(C(=O)NC(C)c2cnn(-c3ccccn3)c2C)o1 (configuration not stated)	-13%	-4%	0%	-6%	0	-15%
COc1ccc(-c2nnc(SCCOc3ccccc3C)o2)cc1OC	nt	?	nt	nt	nt	18µM*
COc1ccc(S(=O)(=O)N2CCC[C@H]2C(=O)N2CCC[C@H]2C(=O)NCc2ccccc2)cc1C	nt	?	1%	11%	0	?
COc1ccccc1C(CNC(=O)c1ccc(C)c(S(=O)(=O)N2CCCCC2)c1)N1CCCC1 (configuration not stated)	-3%	-15%	-3%	9%	-13	-22%
CCOC(=O)c1c(NC(=O)C2C3CCC(O3)C2C(=O)O)sc2c1CCC(CC)C2 (configuration not stated)	-5%	-17%	14%	7%	23	-18%
O=[N+]([O-])c1ccc(NCCCNS(=O)(=O)c2ccccc2)c(Cl)c1	-2%	?	-20%	-18%	-9	16µM*
Cc1cnc(SCC2CCCO2)nc1C1CCCN(C(=O)c2ccc(S(N)(=O)=O)cc2)C1 (configuration not stated)	nt	6%	nt	nt	nt	?
CCOC(=O)C1(CC2CC2)CCN(Cc2cnc(-c3ccccc3C)nc2)CC1	?	15µM*	9%	-6%	0	18µM*
CCCCNC(=O)C1CCC(Cn2c(=O)c3sccc3n(CC(=O)Nc3ccccc3)c2=O)CC1 (configuration not stated)	nt	15µM*	nt	nt	nt	?
O=C(O)c1cccc(NC2=C(Cl)C(=O)c3ccccc3C2=O)c1	?	12µM*	?	16µM*	-65*	13µM*
Cc1cc(C)cc(N(CC(=O)N2CCN(Cc3ccccc3)CC2)S(=O)(=O)c2c(C)noc2C)c1	7%	?	0%	-2%	5	?
Cc1cc(C)n(-c2cc(N3CCN(C(=O)c4cccc(Br)c4)CC3)ccc2[N+](=O)[O-])n1	-8%	?	-3%	-14%	?	21µM*
CC(NCC(=O)Nc1ccccc1C(=O)NC1CC1)c1ccc(F)cc1F (configuration not stated)	4%	?	7%	1%	-4	-10%
Cc1ccc(-c2nnc(Nc3ccc(O)cc3)c3ccccc23)cc1S(=O)(=O)NCC1CCCO1 (configuration not stated)	nt	?	nt	nt	nt	23µM*
CCCS(=O)(=O)NC(=O)C1(C)CCN(C(=O)c2cccc(C)c2C)C1 (configuration not stated)	nt	-9%	16%	8%	-5	-17%
COc1ccc(S(=O)(=O)N2CCCCC2)cc1NC(=O)c1cccs1	-11%	-21%	14%	10%	11	4%
CCOC(=O)N1CCN(C(=O)C[C@@H]2C[C@@]3(C(=O)OCC)CCCC=C3N(CCc3ccc(OC)c(OC)c3)C2=O)CC1	nt	?	-4%	11%	-21	?
CCC(=O)NC(=S)Nc1ccc(-c2nc3ccc(C)cc3s2)cc1	0%	21µM*	28%	13%	-5	?
SMILES	uPA surface inh	TDP1 cell CPT	HT1080-NT tox	HT1080 IDH1KD tx	IL-1B inflam inh	TDP1 cell noCPT
N[C@@H](CSSC[C@H](N)C(=O)O)C(=O)O	nt	5%	nt	nt	nt	-5%
CCOC(=O)C1(C)CCN1C(=O)Cc1ccc(OC)cc1 (configuration not stated)	nt	-1%	4%	0%	23	-9%
CC(NC(=O)c1ccc2c(c1)OCO2)C(c1cccs1)N1CCOCC1 (configuration not stated)	-4%	?	9%	-1%	16	-2%
O=C(Cn1c(=O)oc2ccccc21)Nc1n[nH]c(=S)s1	-13%	7%	0%	-17%	4	-4%
COc1ccc(OC)c(S(=O)(=O)N2CCC(C(=O)N3CCc4ccccc4C3)CC2)c1	6%	?	-12%	-1%	-17	23µM*
CN(C(=O)c1ccc(NC(=O)Cc2cccc(NC(=O)C3CCCN(C(=O)C4CCCC4)C3)c2)cc1)C1CCCC1 (configuration not stated)	13%	21µM*	0%	-1%	-3	?
O=C(NCCc1ccccc1)C1CCCN(S(=O)(=O)c2cccc3nonc23)C1 (configuration not stated)	-1%	-13%	-4%	-7%	-4	?
CCOC(=O)Nc1ccc2c(c1)N(C(=O)CCN1CCOCC1)c1ccccc1S2=O (configuration not stated)	12%	3.7µM*	?	-22%	-63*	5.8µM*
C[C@@H]1CN([C@H](C)CO)C(=O)CCCn2nncc2CO[C@H]1CN(C)Cc1cccc2c1OCCCO2	nt	-7%	6%	4%	18	8%
CCOC(=O)N1CCN(C(=O)CN2C(=O)c3ccccc3S2(=O)=O)CC1	2%	2%	13%	11%	11	0%
CC(=O)N1N=C(c2ccc3ccccc3c2)OC1(C)C	-16%	18µM*	0%	3%	10	?
Cc1cc(NC(=O)CSc2nc(C(C)(C)C)nc3ccccc23)no1	?	?	0%	1%	0	?
COc1ccc(CC(=O)OC(C)C(=O)NC2CCCCC2C)cc1 (configuration not stated)	3%	2%	17%	12%	7	-28%
Cc1ccc(C(=O)N(Cc2ccco2)Cc2sccc2C)cc1	nt	21µM*	nt	nt	nt	23µM*
Cc1ccc(NC(=O)c2ccc(-c3nn(C)c(=O)c4ccccc34)cc2)cc1	-3%	21µM*	0%	0%	-8	?
CC(C)(C)c1ccc(OCCCCCCN2CCNCC2)cc1	2%	18µM*	?	23µM*	-80*	8.2µM*
